In ChEMBL document CHEMBL3988442, “University of Dundee, Small-Polar-MMV Screening Library” (2021):
For some of these results: Results with a measured potency or affinity are listed apart.

Experiments:
Set-up in all cases: scale not given: direction of the effect not stated beside the values
[1] = target: Protein translocase subunit SecA (Escherichia coli (strain K12)) (UniProt P10408); test: Assay to Identify E. coli SecA ATPase Inhibitors; format: functional; settings: 30 µM
[2] = target: T1, Ubiquitin-activating enzyme e1, putative (Leishmania donovani (strain BPK282A1)) (UniProt E9BSI1); test: Leishmania donovani Ubiquitin Activating Enzyme (LdE1); format: functional; settings: 30 µM
T1 sequence (whole entry): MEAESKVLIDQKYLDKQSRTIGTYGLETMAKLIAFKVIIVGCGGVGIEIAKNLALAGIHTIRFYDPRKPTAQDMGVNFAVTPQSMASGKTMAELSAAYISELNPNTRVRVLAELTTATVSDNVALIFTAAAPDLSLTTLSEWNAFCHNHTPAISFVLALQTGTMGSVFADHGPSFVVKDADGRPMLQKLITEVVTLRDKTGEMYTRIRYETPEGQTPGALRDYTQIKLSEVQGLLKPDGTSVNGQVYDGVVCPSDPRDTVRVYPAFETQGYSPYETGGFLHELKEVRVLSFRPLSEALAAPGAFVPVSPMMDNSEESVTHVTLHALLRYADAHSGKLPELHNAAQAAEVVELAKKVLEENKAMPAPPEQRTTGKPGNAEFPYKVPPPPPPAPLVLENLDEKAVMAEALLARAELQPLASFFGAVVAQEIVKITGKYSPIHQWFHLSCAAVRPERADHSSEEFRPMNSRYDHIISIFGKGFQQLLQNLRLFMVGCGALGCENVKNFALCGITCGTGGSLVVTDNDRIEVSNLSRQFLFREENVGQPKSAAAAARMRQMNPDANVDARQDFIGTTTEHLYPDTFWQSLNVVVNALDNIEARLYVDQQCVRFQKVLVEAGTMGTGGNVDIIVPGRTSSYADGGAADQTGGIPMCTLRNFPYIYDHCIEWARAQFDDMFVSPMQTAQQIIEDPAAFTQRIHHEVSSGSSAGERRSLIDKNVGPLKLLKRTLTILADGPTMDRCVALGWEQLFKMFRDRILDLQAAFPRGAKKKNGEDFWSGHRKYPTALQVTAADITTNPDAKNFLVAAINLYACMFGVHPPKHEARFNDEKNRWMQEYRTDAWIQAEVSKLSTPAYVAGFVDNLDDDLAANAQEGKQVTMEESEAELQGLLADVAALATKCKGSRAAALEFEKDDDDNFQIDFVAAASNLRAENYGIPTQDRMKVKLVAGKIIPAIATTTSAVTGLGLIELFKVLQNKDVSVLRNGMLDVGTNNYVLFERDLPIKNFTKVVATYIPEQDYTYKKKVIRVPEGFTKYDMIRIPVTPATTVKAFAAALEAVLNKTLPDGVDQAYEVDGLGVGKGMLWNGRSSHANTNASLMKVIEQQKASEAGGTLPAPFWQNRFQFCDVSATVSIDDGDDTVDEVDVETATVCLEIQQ

[3] = target: AMP-activated protein kinase, AMPK (Homo sapiens) (UniProt P54646+O43741+P54619+Q9UGJ0+Q9Y478+Q13131+Q9UGI9); test: AMP-dependent Kinase enzyme assay. An in vitro enzyme assay that detects ADP turnover that is directly proportional to AMPK activity. This uses naive AMPK that is activated during the assay with MK-8722; format: functional; settings: 30 µM
[4] = target: Sialic acid-binding Ig-like lectin 9 (Homo sapiens) (UniProt Q9Y336); test: Hs-Siglec9 ALPHAscreen SOP 20170721; settings: 10 µM
Sequence of Sialic acid-binding Ig-like lectin 9 (Homo sapiens) (Q9Y336 whole entry): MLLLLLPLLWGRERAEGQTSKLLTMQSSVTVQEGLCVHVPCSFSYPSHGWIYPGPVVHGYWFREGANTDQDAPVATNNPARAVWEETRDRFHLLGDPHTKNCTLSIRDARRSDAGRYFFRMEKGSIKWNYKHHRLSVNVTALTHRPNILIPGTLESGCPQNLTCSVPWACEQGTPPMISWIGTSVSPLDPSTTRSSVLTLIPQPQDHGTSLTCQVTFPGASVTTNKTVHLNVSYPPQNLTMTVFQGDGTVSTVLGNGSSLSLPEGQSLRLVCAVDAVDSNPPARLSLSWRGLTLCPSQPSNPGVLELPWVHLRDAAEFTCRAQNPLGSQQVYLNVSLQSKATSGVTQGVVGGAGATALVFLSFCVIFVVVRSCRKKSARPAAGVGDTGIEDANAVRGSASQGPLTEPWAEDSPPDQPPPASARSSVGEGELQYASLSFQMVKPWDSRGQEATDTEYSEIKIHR

Trypanosoma cruzi = test: Trypanosoma cruzi phosphomannomutase and mannose-1-phosphate guanylyltransferase assay; format: functional; settings: 10 µM
[5] = target: T2, Arginase-2, mitochondrial (Homo sapiens) (UniProt P78540); test: in vitro enzyme assay to detect the production of urea directly proportional to the activity of Arginase II; format: functional; settings: 33.3 µM; further: in the data most compounds retested in dose-response had high values
T2 sequence (whole entry): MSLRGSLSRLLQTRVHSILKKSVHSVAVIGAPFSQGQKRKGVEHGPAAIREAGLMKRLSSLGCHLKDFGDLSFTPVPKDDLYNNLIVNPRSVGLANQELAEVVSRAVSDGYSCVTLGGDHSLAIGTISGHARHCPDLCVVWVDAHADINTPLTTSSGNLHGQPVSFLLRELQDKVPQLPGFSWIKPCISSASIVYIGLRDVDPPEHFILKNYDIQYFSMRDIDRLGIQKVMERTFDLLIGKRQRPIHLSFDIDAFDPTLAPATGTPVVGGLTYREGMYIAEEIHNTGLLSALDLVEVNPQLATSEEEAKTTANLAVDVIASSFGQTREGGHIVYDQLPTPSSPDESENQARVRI

[6] = target: T3, Proteasome subunit beta (Trypanosoma cruzi) (UniProt O96673); test: Trypanosoma cruzi proteasome chymotrypsin-like activity (TcProtChymo) assay.; further: in the data most compounds retested in dose-response had high values; format: functional; settings: 9.37 µM
T3 sequence (whole entry): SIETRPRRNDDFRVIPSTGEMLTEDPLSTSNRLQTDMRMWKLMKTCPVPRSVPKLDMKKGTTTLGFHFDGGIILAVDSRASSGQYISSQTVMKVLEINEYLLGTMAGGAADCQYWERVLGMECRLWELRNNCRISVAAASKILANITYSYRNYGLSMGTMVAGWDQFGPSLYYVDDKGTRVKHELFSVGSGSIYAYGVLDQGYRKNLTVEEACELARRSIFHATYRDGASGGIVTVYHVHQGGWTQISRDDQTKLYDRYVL

Homo sapiens = species: Homo sapiens; test: To identify inhibition of the IFN signalling (Jak-Stat) pathway via expression of an eGFP reporter gene under the control of an IFN-stimulated response element (ISRE) containing MxA promoter.; format: functional; settings: 30 µM
[7] = target: T4, Tyrosyl-tRNA synthetase, putative (Trypanosoma cruzi (strain CL Brener)) (UniProt Q4DSP6); test: Trypanosoma cruzi tyrosyl tRNA synthetase (TcYRS) _High Tyrosine SOP; format: functional; settings: 30 µM; further: in the data most compounds retested in dose-response had high values
T4 sequence (whole entry): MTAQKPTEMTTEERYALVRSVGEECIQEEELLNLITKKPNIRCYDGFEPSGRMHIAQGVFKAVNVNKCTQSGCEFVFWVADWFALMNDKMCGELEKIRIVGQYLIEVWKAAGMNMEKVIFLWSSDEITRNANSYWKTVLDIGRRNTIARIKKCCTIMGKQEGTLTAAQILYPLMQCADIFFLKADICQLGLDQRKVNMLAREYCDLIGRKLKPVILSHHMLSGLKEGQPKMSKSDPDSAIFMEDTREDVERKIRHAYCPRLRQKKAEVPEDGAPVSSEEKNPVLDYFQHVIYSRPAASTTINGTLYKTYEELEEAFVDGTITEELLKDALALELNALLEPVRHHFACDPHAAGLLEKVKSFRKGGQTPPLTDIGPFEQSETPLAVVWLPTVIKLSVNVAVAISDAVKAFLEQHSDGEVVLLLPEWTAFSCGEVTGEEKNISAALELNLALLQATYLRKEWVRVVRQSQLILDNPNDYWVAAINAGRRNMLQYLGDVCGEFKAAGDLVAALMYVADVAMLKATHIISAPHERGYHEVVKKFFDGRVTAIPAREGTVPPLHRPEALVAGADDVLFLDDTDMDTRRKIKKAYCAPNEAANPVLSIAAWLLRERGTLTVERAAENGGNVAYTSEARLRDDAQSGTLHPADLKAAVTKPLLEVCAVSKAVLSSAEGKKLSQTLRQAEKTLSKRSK

[8] = target: T4, Tyrosyl-tRNA synthetase, putative (Trypanosoma cruzi (strain CL Brener)); test: Trypanosoma cruzi tyrosyl tRNA synthetase (TcYRS) SOP; format: functional; settings: 30 µM
[9] = target: Chromo domain-containing protein 1 (Saccharomyces cerevisiae (strain ATCC 204508 / S288c) (Baker's yeast)) (UniProt P32657); test: ScCHD-1 Enzyme Inhibition Assay; format: functional; settings: 30 µM; further: in the data most compounds retested in dose-response had high values
Sequence of Chromo domain-containing protein 1 (Saccharomyces cerevisiae (strain ATCC 204508 / S288c) (Baker's yeast)) (P32657 whole entry, the tested form may be a part): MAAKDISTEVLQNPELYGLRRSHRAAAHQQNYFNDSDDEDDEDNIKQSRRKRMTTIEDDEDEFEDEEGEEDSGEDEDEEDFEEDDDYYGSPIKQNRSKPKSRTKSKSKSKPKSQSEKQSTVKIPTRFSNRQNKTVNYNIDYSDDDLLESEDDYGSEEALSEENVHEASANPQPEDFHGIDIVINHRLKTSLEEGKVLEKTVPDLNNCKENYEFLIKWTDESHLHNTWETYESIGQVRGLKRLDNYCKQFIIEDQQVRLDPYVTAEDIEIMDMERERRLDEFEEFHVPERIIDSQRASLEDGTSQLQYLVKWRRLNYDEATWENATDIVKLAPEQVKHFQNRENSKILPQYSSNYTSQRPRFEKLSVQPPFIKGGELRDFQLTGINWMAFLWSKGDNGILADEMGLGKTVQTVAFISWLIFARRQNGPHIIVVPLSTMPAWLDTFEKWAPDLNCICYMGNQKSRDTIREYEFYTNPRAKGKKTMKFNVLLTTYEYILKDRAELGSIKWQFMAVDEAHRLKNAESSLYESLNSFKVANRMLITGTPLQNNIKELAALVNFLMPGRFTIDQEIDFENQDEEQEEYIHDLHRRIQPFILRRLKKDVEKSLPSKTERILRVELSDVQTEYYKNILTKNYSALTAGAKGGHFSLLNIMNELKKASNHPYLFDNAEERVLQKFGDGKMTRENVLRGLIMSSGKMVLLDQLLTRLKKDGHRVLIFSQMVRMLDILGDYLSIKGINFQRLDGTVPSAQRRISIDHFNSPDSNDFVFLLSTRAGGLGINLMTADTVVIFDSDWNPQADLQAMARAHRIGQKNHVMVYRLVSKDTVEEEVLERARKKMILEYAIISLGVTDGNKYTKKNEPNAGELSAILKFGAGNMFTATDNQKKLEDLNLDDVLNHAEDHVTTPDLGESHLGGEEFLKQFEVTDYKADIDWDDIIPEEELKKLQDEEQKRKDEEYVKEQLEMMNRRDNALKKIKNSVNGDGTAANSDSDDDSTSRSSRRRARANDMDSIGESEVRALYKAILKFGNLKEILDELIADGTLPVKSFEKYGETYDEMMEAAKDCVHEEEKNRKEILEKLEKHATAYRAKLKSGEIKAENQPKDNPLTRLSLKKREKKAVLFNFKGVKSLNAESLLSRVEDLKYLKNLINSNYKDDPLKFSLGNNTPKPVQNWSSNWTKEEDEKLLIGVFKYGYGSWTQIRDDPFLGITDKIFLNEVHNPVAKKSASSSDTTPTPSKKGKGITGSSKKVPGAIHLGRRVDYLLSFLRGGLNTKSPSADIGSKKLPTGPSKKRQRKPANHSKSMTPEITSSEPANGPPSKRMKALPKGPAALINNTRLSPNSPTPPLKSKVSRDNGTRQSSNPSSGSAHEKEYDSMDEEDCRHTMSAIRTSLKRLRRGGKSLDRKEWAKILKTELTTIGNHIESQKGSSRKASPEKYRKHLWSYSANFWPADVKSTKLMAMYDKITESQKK

Sequence of Protein translocase subunit SecA (Escherichia coli (strain K12)) (P10408 whole entry): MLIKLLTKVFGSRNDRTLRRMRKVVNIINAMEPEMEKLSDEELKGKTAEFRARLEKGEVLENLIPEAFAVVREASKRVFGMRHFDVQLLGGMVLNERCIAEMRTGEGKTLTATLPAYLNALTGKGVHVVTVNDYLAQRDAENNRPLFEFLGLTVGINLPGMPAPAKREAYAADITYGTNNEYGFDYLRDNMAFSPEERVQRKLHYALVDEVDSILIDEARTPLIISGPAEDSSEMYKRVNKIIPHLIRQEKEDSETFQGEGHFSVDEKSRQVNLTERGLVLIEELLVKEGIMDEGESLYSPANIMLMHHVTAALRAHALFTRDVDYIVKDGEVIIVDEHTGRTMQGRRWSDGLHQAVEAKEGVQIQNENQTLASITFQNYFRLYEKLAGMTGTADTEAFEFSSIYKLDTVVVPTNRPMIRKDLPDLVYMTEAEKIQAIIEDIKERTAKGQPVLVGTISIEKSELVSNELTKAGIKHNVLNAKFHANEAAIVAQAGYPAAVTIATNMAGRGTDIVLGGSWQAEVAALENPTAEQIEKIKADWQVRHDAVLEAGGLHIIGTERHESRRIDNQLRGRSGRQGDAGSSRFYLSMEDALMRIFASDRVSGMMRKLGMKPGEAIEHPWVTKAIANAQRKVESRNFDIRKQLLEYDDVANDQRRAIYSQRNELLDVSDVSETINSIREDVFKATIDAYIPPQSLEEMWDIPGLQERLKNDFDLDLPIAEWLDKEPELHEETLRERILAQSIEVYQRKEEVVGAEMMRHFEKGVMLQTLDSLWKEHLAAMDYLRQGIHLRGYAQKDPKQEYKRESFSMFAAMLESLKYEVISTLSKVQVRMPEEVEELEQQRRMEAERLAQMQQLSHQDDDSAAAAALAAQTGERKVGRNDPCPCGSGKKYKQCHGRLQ

Row | Compound | Percent Effect [1] [%] | Percent Effect [2] [%] | Percent Effect [3] [%] | Percent Effect [4] [%] | Percent Effect (Trypanosoma cruzi) [%] | Percent Effect [5] [%] | Percent Effect [6] [%] | Percent Effect (Homo sapiens) [%] | Percent Effect [7] [%] | Percent Effect [8] [%] | Percent Effect [9] [%]
1 | CCc1ccc(NC(=O)N2C[C@H]3C[C@H](C(=O)NC)[C@@H](C2)O3)cc1 | 0.946 | 2.6 | 6.04 | -3.01 | -0.0986 | 0.645 | 5.4 | 11.2 | 1.06 | 6.41 | 93.4
2 | Cc1cc(CN2CCN(C(=O)C(C)C)[C@@H]3CS(=O)(=O)C[C@@H]32)ccc1F | -4.05 | 6.94 | -6.22 | -3.08 | -0.486 | 5.3 | 14.7 | -3.72 | 7.37 | 12.8 | -2.86
3 | Cc1nc(CN2CCN(C(=O)c3sccc3C3CC3)CC2)cs1 | -2.84 | 0 | 8.03 | 9.39 | -0.49 | 3.16 | 3.48 | -10.3 | -2.86 | -2.35 | -13.7
4 | CN1CCN(C(=O)c2cnc3c(cnn3C3CCCC3)c2)CC1 | -5.03 | 12.7 | -2.67 | -0.596 | 8.78 | 5.7 | 1.72 | -7.07 | 5.42 | 16.5 | -5.9
5 | CC(C)c1nc(C2CCCN2C(=O)c2ccc(N(C)C)nn2)no1 (stereo not given) | -0.476 | 16.2 | -4.5 | -2.95 | 0.0929 | -4.25 | 6.1 | 24.1 | 3.96 | 15.8 | -5.4
